# Measured values published in PubChem BioAssay AID651871 (Sanford-Burnham Center for Chemical Genomics, 2012).
# Test system: HL-1
# Assay: protection of cardiomyocytes from stress damage, SAR follow-up, cell-based, panel, H9c2 and HL-1, ATP luminescence, set 2 (AID 651871);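 also: cells exposed to stressor for 2 h before ATP readout; reference of the scale not given here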
# Details: H9c2/HL-1 cardiomyocytes, 2-deoxyglucose stress, with 2-deoxyglucose, run 12, at 19.8 µM (top of the series)
smiles,measurement,value
COc1ccc2c(c1OC)C(=O)N1c3ccccc3C(=O)N(Cc3cccc(Cl)c3Cl)C21 (stereo unspecified),activity (protection/inhibition),51%
